Assay outcomes deposited in PubChem by National Center for Advancing Translational Sciences (NCATS).
Only some compounds are listed: those with a hit (about 10% of all), similar ones and a draw of the others.
Six1-Eya2 blk: inhibitors of human Six1/Eya2 interaction. Q15475+O00167. AlphaScreen GST-Six1/His-Eya2 binding, biochemical; stronger effect = lower value. activity change, % (concentration not given with the values). 0.56% of 360,000 active. AID 651725; in the data active = activity change below about -65%; inconclusive = mostly about -30% to -63%
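AlphaScreen luminescence read after one hour at 37 °C in darkness. Pin-transferred compounds met GST-Six1 and His-Eya2 protein (5X stock 250 nM/500 nM) plus glutathione donor and Ni-chelate acceptor beads (5X, 50 ug/mL).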
BAZ2B block: BAZ2B (human) inhibition; 4.4% of 360,000 active; AlphaScreen BAZ2B-H3K14Ac peptide displacement; Potency, µM (highest dose often 114 µM), actives largely listed as inhibitors; Q9UIF8; also: nearly all actives have a fitted effect of over 60% in size
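Protein-peptide AlphaScreen: BAZ2B 50 nM, b-H3K14Ac 50 nM, 1x PBS pH 7.4 + 0.01% Tween-20. Preincubation 30 min RT; cpd 30 min RT (top 110 uM); beads 20 min RT, light-protected.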
CtBP-E1A blk: inhibitors of CtBP/E1A interaction. 0.49% of 340,000 active. AID 651724. activity change, % (no concentration beside the values). AlphaScreen GST-E1A/His-CtBP binding, 1536-well; stronger effect = lower value; in the data active = activity change below about -65%; inconclusive = mostly about -30% to -63%
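AlphaScreen with 125 nM GST-E1A and 125 nM His-CtBP (5X stocks) in Tris pH 8.0, 300 mM NaCl, BSA, Tween 20, TCEP. Compounds preincubated 2 h at 37 deg C, then glutathione donor/nickel acceptor beads added for 1 h at 37 deg C in dark.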
G9a inh: blocks human histone lysine methyltransferase G9a. Q96KQ7. G9a H3K9 monomethylation, AlphaScreen, 2 h. Potency, µM (doses to about 102 µM), most hits filed as inhibitors. 8.8% of 350,000 active; also: nearly all actives have a fitted effect of over 75% in size
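G9a (20 nM) preincubated 15 min RT with compounds, then 500 nM biotinylated H3K9 peptide and 20 uM SAM added; 2 h RT reaction. Monomethyl-H3K9 product detected by AlphaScreen with anti-H3K9me1 antibody, streptavidin donor and anti-rabbit IgG acceptor beads.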
HP1b binding inh: HP1-beta chromodomain-methylated histone interaction inhibition; P83916; AlphaScreen HP1-beta / biotin-H3K9me3 peptide binding; Potency, µM (doses to about 114 µM), hits mostly inhibitors; 0.56% of 390,000 active; also: nearly all actives have a fitted effect of over 70% in size
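AlphaScreen: HP1-beta (50 nM) preformed 30 min with biotin-H3(1-18)K9me3 peptide (50 nM) in PBS pH 7.4, 0.01% Tween-20. Compound added for 30 min at RT, then streptavidin donor/nickel chelate acceptor beads (10 ug/mL) for 30 min.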
JMJD2A Tudor inh: inhibitors of human JMJD2A Tudor domain; O75164; AlphaScreen JMJD2A-Tudor / H3K4me3 peptide binding; Potency, µM (highest dose often 114 µM), hits mostly inhibitors; 4.4% of 390,000 active; AID 504339; also: nearly all actives have a fitted effect of over 50% in size
A number is an active result; n = inactive; u = inconclusive; x = no result shown; [ ] = dose if it differs, or a comment. Unless noted, calls follow the shape of the dose curve; as a rule, active = well fitted inhibition curve with a large enough effect; inconclusive = small, poorly fitted or top-dose-only effect; inactive = no such curve, though single readings can be large or run the other way.

SMILES | Six1-Eya2 blk | BAZ2B block | CtBP-E1A blk | G9a inh | HP1b binding inh | JMJD2A Tudor inh
COc1cccc(NC(=S)NCc2cccs2)c1 | n | n | n | n | n | n
O=C(CSc1nnc(-c2ccncc2)n1Cc1ccco1)Nc1nc(-c2ccccc2)cs1 | n | n | n | 28µM | n | n
CCc1nc2oc3cc(OC)ccc3c(=O)c2c(=O)n1Cc1ccco1 | n | 56.2µM | n | 31.6µM | n | u
COc1ccc(CN=C2NN=C(c3cccc(OC)c3)CS2)cc1 | n | u | n | u | n | n
CCN1CCN(c2cc(C)c3cc(NC(=S)N(CC)CC)ccc3n2)CC1 | n | u | x | 35µM | n | u
COc1cc(O)c(/C=N/NC(=O)c2ccncc2)c(OC)c1[N+](=O)[O-] | u | 7.9µM | x | n | n | 50µM
CCc1noc(C)c1C(=O)N1CCN(S(=O)(=O)c2ccc(Cl)cc2)CC1 | n | n | n | n | n | n
COc1cc([N+](=O)[O-])ccc1NC(=S)Nn1cnnc1 | n | u | n | 10µM | u | n
O=C(O)c1cccc(N/N=C/c2ccc(F)c(F)c2)c1 | n | n | n | 7.9µM | n | n
CNc1nc2c3ccccc3n(C(C)=O)c2s1 | n | n | u | u | n | n
O=C(N/N=C/c1ccc(O)cc1)c1cccc(N/N=C/c2ccc(O)cc2)c1 | n | n | u | 10µM | n | n[11.4 µM]
N/C(=N\N=C/c1ccc(F)cc1)N/N=C\c1ccc(F)cc1 | n | u | x | 50µM | n | u
CC(NC(=O)CN1CCOCC1)c1ccc(F)cc1 (stereo not drawn) | n | n | n | n | n | n
COC(=O)c1ccc(N2CCCCC2)c(NS(=O)(=O)c2ccc(C)cc2)c1 | n | n | n | n | n | n
CCOC(=O)C1=C(C)OC(N)=C(C#N)C1c1cccs1 (stereo not drawn) | n | n | n | n | n | n
O=C(Nc1ccc(Cl)cc1)OCc1cn(-c2ccccc2)nn1 | n | n | n | n | n | n
O=C(C=NNc1ccccc1)c1ccccc1 | n | x | n | x | n | u
COC(=O)c1ccc2nc(NC(=O)COC(=O)CSc3nc(C)cc(C)n3)sc2c1 | n | u | n | 13µM | n | n
O=C(NCCCN1CCOCC1)c1onc(CSc2nc3ccccc3[nH]2)c1C(=O)NCCCN1CCOCC1 | n | n | u | 50µM | n | n
Cc1cc(C)cc(C(=O)OCC(=O)NCc2ccco2)c1 | n | x | n | x | n | 89.1µM
